Source: PubChem BioAssay AID602399 (Sanford-Burnham Center for Chemical Genomics, 2012)
The campaign covered roughly 360,000 compounds. About 2,800 (0.78%) were called active. No stated cut-off is given here; in the data, active means inhibition above about 26%; inactive means the rest. What follows is part of a selection rich in actives, with near analogues and random picks from the rest.

test system: Nicotinate-nucleotide adenylyltransferase NadD (Staphylococcus aureus N315); assay: inhibitors of S. aureus NadD, primary screen, biochemical, colorimetric, uHTS (AID 602399); settings: purified NadD enzyme, colorimetric absorbance read-out; at 20 µM; stronger effect = higher value

SMILES	inhibition
Cc1noc(C)c1S(=O)(=O)N(C)C[C@H]1Oc2ccc(NC(=O)C3CC3)cc2C(=O)N([C@H](C)CO)C[C@@H]1C	4.79% (inactive)
Cc1ccc(-c2nn(-c3ccccc3)cc2/C=C2\SC(=S)N(CCCCCC(=O)O)C2=O)o1	34.1% (active)
COc1ccc(Cc2nnc(NC(=O)Cc3cccs3)s2)cc1	32.5% (active)
O=C(NCCCn1ccnc1)/C(=C\c1ccccc1F)NC(=O)c1ccccc1	-0.605% (inactive)
O=C(O)C1=NN(c2c(F)c(F)cc(F)c2F)C(=O)CC1	-2.16% (inactive)
CCOc1cc(/C=N/NC(=O)c2c(C)nc3ccc(Cl)cn23)ccc1O	-0.152% (inactive)
COC(=O)c1c(NC(=O)COc2ccc(Cl)cc2Cl)sc2c1CC(C)(C)NC2(C)C	-5.59% (inactive)
CCN(CC)C(=O)c1nc[nH]c1C(=O)N(C)Cc1ccccc1	-5.16% (inactive)
CC(=O)Nc1ccc(SCC(=O)Nc2ccccc2Oc2ccccc2)cc1	-2.74% (inactive)
CCCCCCC(=O)Nc1nc(C)c(-c2csc(Nc3cccc(OC)c3)n2)s1	17.7% (inactive)
COc1ccc2sc(-c3ccc(S(C)(=O)=O)cc3)c(C#Cc3cncn3C)c2c1	0.758% (inactive)
NS(=O)(=O)c1ccc(NC(=O)COC(=O)c2c3c(nc4ccccc24)/C(=C\c2ccc4c(c2)OCO4)CCC3)cc1	54.7% (active)
C[C@H]([C@@H](O)[C@@H](O)[C@@H](C)C(C)(C)C)[C@H]1CC[C@H]2C3CC[C@H]4C[C@H](OS(=O)(=O)O)[C@@H](OS(=O)(=O)O)C[C@]4(C)[C@H]3CC[C@]12C (stereo not given in full)	11.9% (inactive)
NC(CSC(c1ccccc1)(c1ccccc1)c1ccc(-c2ccccc2)cc1)C(=O)O (stereo not given)	43.5% (active)
COc1cc(/C=C2\SC(=S)N(Nc3ncc(C(F)(F)F)cc3Cl)C2=O)cc(OC)c1OC	31.2% (active)
CCOC(=O)N1CCC(Nc2c(NCCN3CCN(c4cccc(Cl)c4)CC3)c(=O)c2=O)CC1	-3.05% (inactive)
Cc1c2cnn(CC(=O)NCc3ccccn3)c(=O)c2c(C)n1Cc1ccc(Cl)cc1	0.351% (inactive)
C/C=C/C=C/C(=O)O	2.73% (inactive)
O=C1NC[C@H](Cc2ccc(O)cc2)N(C[C@@H]2CCCN2C[C@H](Cc2ccccc2)N2C[C@H](Cc3ccccc3)N(CC3CCCCC3)C(=O)C2=O)C1=O	38.8% (active)
COc1cccc(/C=C/c2ccc3ccccc3n2)c1OC(C)=O	-5.51% (inactive)
CCC1CCc2c(sc(NC(C)=O)c2C#N)C1 (stereo not given)	1.07% (inactive)
O=C1CCCN1C(=O)COc1ccc([N+](=O)[O-])cc1	0.0869% (inactive)

SMILES	inhibition
COC(=O)c1ccc2nc(-c3cccc(Br)c3)c(Cc3ccc(OC)cc3C)n2c1	20.8% (inactive)
COC(=O)COc1ccc2c(c1C)O/C(=C\c1ccco1)C2=O	-6.79% (inactive)
O=C(CNC(=O)c1ccc2ccccc2c1)Nc1ncccc1O	6.33% (inactive)
COc1cc(-c2nnn(CC(=O)NCc3ccccc3)n2)cc(OC)c1OC	1.36% (inactive)
CN(C)c1nc(=Nc2cccc(Cl)c2)ss1	3.08% (inactive)
Nc1ccc(Cl)c(S(=O)(=O)Nc2ccccc2Cl)c1	6.19% (inactive)
COC(=O)c1ccc(/C=N/N2C(C)CCCC2C)cc1 (stereo not given)	-8.27% (inactive)
CNC(=O)c1ccc(CN(C)C(=O)c2cc(C3CC3)nc3c2cnn3C(C)C)cc1	2.58% (inactive)
COc1cc(C2CC(=O)N3CN(Cc4ccccc4)CSC3=C2C#N)ccc1OCc1ccccc1 (stereo not given)	31.4% (active)
CCCCCCN1C[C@@H](O)[C@H](n2cc(COC(=O)c3ccccc3)nn2)C[C@@H]1c1ccc(Cl)cc1	7% (inactive)
COc1ccc([N+](=O)[O-])cc1NC(=O)CC1SC(=Nc2cccc(C)c2C)N(/N=C(\C)c2ccc(C)cc2)C1=O (stereo not given)	26.7% (active)
Cc1cccc(N2CCN(C(=O)/C=C/c3ccco3)CC2)c1C	-1.19% (inactive)
CCCSc1nc2[nH]ncc2c(=O)[nH]1	0.611% (inactive)
CCCCCCCC1(C)NC(=O)N(CC(=O)Nc2cc(C)on2)C1=O (stereo not given)	-7.34% (inactive)
Cc1ccc(-c2ccc(/C=C(\C#N)C(N)=S)o2)c([N+](=O)[O-])c1	-3.57% (inactive)
CC(C)C[C@H]1CNC(=O)C(=O)N1C[C@H]1CCCN1C[C@H](Cc1ccc(O)cc1)N1C[C@H](CC(C)C)N(CC2CCCCCC2)C(=O)C1=O	23.7% (inactive)
CC(C)C(c1nnnn1C1CCCC1)N1CCN(c2ccccc2F)CC1 (stereo not given)	-3.03% (inactive)
C/C(=N\NC(=O)CSc1nc2ccccc2c(=O)n1-c1ccccc1C)c1cccs1	2.02% (inactive)
CC(C)c1nnc(NC(=O)CCC(=O)N2CCN(c3cccc(Cl)c3)CC2)s1	1.72% (inactive)
CCOc1ccc(NC(=O)CCNC(=O)c2ccc(Br)cc2)cc1	-10.7% (inactive)
CCOc1cc(/C=C/C(=O)OCC(=O)NCCN2C(=O)CSC2=O)ccc1OCC(C)C	0.893% (inactive)
Cc1cc(C(=O)N/N=C/c2ccc(O)c([N+](=O)[O-])c2)c(C)n1-c1ccc(F)cc1	33.3% (active)

SMILES	inhibition
CCOc1ccc(CN2CCNC(=O)C2CC(=O)NCCCC2CCCC2)cc1 (stereo not given)	8.04% (inactive)
CC(=O)Nc1ccc(S(=O)(=O)N2CCN(S(=O)(=O)c3cccs3)CC2)cc1	0.0869% (inactive)
COc1ccc2c(c1OC)C(=O)N(c1ncn[nH]1)C2	0.954% (inactive)
Cc1ccc(C(=O)N2CCCC(c3ccccc3)=N2)cc1	-4.43% (inactive)
C[C@H]1CC[C@]2(O[C@@H](CCO)C[C@@H](O)[C@@H]2O)O1	0.758% (inactive)
COc1ccc(C(=O)Nc2cccc(/C=C(/CCC(=O)O)c3nc4ccccc4s3)c2)cc1	35.2% (active)
COC(=O)c1ccccc1NC(=O)C1CCN(C(=O)N2CCOc3ccccc32)CC1	-4.87% (inactive)
N#Cc1cc([N+](=O)[O-])ccc1Oc1cccc(/C=N/NC(=O)c2ccc(Cl)cc2)c1	19.4% (inactive)
CC1(OC(=O)C2CCCC2)C(=O)C=C2C=C(c3ccc(C#N)cc3)OC=C2C1=O (stereo not given)	51.9% (active)
COc1ccc(CCNC(=O)/C(C#N)=C2\N=C(NC(=O)c3cccs3)c3ccccc32)cc1	2.29% (inactive)
CC(C)(C)c1ccc(C(=O)N2CCC(C(=O)N3CCCCC3)CC2)cc1	-0.861% (inactive)
COc1ccc(Cc2nc3ccc(C(=O)NCC4CCOCC4)cc3o2)cc1OC	0% (inactive)
Cc1noc(C)c1S(=O)(=O)N(C)C[C@H]1Oc2ccc(NC(=O)C3CCCCC3)cc2C(=O)N([C@H](C)CO)C[C@@H]1C	-4.63% (inactive)
CC(=O)Nc1ccc(Nc2cc(C)nc(Nc3ccc(NC(C)=O)cc3)n2)cc1	32.4% (active)
Cc1noc(C)c1NC(=O)Nc1cccc2c1O[C@H](CN(C)C(=O)Nc1ccccc1)[C@@H](C)CN([C@H](C)CO)C2=O	-4.23% (inactive)
Cc1noc(/C=C/c2ccco2)c1S(=O)(=O)N1CCC(C(=O)N2CCc3ccccc32)CC1	31.6% (active)
COc1ccc(-c2ccc3[nH]c4c(c3c2)CCN2C[C@H]3[C@H](C)ON(C)[C@H]3C[C@@H]42)cc1	-7.97% (inactive)
COc1cc(NS(=O)(=O)c2ccc(NC(=S)NC(=O)c3ccc(Br)cc3)cc2)ncn1	16.5% (inactive)
CCC(C)Cn1c(O)cc2nn(-c3nc4ccccc4s3)c(=O)c-2c1C (stereo not given)	81.3% (active)
COCCCn1c(C(=O)NC2CCCCC2)cc2c(=O)n3cccc(C)c3nc21	2.49% (inactive)
CCOC(=O)N1CCC(NC(=O)CCc2cn(C)c3ccccc23)CC1	0.741% (inactive)
COc1ccc(S(=O)(=O)N2CCOC2CNC(=O)C(=O)NCc2ccncc2)cc1OC (stereo not given)	-7.02% (inactive)

SMILES	inhibition
Cn1c(=O)[nH]c(=O)c2c1nc(CN1CCN(c3ccccc3F)CC1)n2CCc1ccccc1	0.696% (inactive)
CCC(C)OC(=O)C(C)Oc1ccc(-c2ccccc2)cc1 (stereo not given)	2.06% (inactive)
C/C(CC(=O)Nc1ccc(Cl)cc1)=N\NC(=O)C(=O)NCCO	2.33% (inactive)
CCCNC(=O)c1cnc(-c2ccccc2)nc1-c1ccccc1	-3.59% (inactive)
CCCc1cc(=S)n2c([nH]c3ccccc32)c1C#N	11.9% (inactive)
O=C(O)CCN(Cc1ccccc1)S(=O)(=O)c1c(Cl)cccc1Cl	-4.97% (inactive)
CCc1ccc2c(c1)C1(NN=C(c3ccccc3)S1)C(=O)N2 (stereo not given)	3.11% (inactive)
Cc1ccc2nc(-c3ccco3)c(Cc3cccc(Cl)c3)n2c1	2.81% (inactive)
COCCNC(=O)CN(Cc1ccco1)C(=O)CCC(=O)Nc1nccs1	-5.06% (inactive)
Cn1ncc([N+](=O)[O-])c1C(=O)Nc1cc(Cl)ccc1Cl	-3.19% (inactive)
O=[N+]([O-])c1cc(S(=O)(=O)Nc2cccc(Cl)c2)ccc1N=Nc1c(O)[nH]c2ccccc12	61% (active)
C=CC1=C(C(=O)O)N2C(=O)[C@@H](NC(=O)/C(=N\OCC(=O)O)c3csc(N)n3)[C@H]2SC1	15.8% (inactive)
Cc1nc(N2CCC(C)CC2)c2c(C)c(C(=O)Nc3cc(F)ccc3C)sc2n1	7.17% (inactive)
COc1cc(/C=C2\C(=N)N3N=C(CC(=O)N4CCOCC4)SC3=NC2=O)cc(OC)c1OC	-3.62% (inactive)
O=C(Nc1ccccc1)c1cc2ccccc2[nH]1	1.14% (inactive)
CN(C(=O)CC1C(=O)NCCN1Cc1ccc(F)cc1Cl)C1CCCCC1 (stereo not given)	3.03% (inactive)
COc1ccc(-n2c(-c3ccc(Cl)cc3)n[nH]c2=S)c(OC)c1	5.69% (inactive)
CCOc1ccccc1C1CC(c2ccc(Cl)cc2)Nc2nc(N)nn21 (stereo not given)	9.48% (inactive)
COc1cccc2sc(NNC(=O)c3nc4ccccc4s3)nc12	36.6% (active)
